Compound activity as filed in PubChem BioAssay.
Rows were chosen to be rich in hits. Some 1.3% of all compounds tested hit in one or more screens of this group.
HTT prom inh: inhibits huntingtin promoter activity; HEK293 HTT promoter firefly luciferase reporter, 24 h; Potency, µM (top dose mostly 57.5 µM), actives largely listed as inhibitors; 48,000 tested, 0.93% active; AID 1508623; also: nearly all actives have a fitted effect of over 50% in size
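Firefly luciferase readout (Dual-Glo, 10 min RT) after 24 h, 37 °C compound exposure (final up to 57.5 uM) of HEK293 reporter cells cultured 24 h beforehand; PTC124 at 50 uM final as control inhibitor; activity scaled vehicle 0%, zero RLU -100%.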
GALC G270D act: raises human GALC G270D mutant activity in cells; Potency, µM (highest dose often 57.5 µM), usual class: activators; 145M-Twi-hGALC-G270D cells (Twitcher mouse brain line with human GALC G270D), HMU-beta-Gal fluorescence, 48 h; AID 1159614; P54803; 45,000 tested, 0.1% active; also: nearly all actives have a fitted effect of over 65% in size
Target sequence (P54803 whole entry G286D): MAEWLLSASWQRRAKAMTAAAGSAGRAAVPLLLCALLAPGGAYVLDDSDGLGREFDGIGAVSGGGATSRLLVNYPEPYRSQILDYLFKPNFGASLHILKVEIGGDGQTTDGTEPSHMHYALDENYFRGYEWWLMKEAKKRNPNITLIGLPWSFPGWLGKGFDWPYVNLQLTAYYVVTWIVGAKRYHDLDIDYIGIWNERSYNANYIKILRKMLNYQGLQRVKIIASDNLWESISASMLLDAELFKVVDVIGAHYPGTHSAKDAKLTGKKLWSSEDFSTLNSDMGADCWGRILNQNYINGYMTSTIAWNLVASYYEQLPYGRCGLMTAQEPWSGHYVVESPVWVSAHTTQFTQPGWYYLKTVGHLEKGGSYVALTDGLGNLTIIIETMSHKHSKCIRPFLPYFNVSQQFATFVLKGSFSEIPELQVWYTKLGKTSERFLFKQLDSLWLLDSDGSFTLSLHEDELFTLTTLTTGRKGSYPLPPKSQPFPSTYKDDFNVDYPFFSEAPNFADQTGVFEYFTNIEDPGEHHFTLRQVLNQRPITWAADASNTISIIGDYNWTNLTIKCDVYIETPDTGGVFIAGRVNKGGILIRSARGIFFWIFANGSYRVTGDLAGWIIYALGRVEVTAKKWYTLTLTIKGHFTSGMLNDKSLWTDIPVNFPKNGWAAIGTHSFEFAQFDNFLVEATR
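Fluorescence readout: HMU-β-gal cleavage by mutant GALC (0.1 mM final, citrate/phosphate pH 5.2 with 1 mg/mL taurocholate), stopped with carbonate/bicarbonate plus Triton X-100. Cells: murine Twitcher 145M-Twi expressing human G270D GALC; qHTS for activators.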
FH mod: Identification of activators of human fumarate hydratase by quantitative high-throughput screening; Fumarate hydratase, mitochondrial (Homo sapiens), P07954; FH coupled MDH/diaphorase resazurin fluorescence, 15 min; Potency, µM (series often up to 79.9 µM), hits mostly inhibitors; 54,000 tested, 0.22% active; AID 1347055, 2019; also: the screen sought activators but most active calls are inhibition curves; nearly all actives have a fitted effect of over 45% in size
HTT-AS act: activates huntingtin-antisense promoter activity; HEK293 HTT-AS promoter firefly luciferase reporter, 24 h; response scale: percent change from vehicle, -100% = no light; Potency, µM (top dose mostly 57.5 µM), actives largely listed as activators; 48,000 tested, 0.24% active; also: nearly all actives have a fitted effect of over 55% in size
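Quantitative HTS used concentration series of up to 57.5 uM final on HEK293 luciferase reporter cells, 24 h at 37 degrees C. Readout was Dual-Glo firefly luminescence.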
Numbers stand for hits; – = inactive; ? = inconclusive; · = no result given; ! = a repeat was not active. Calls follow the shape of the dose curve; as a rule, active = well fitted curve in the direction sought with a large enough effect; inconclusive = small, poorly fitted or top-dose-only effect, or another doubt; inactive = no such curve, though single readings can be large; an effect the other way counts as inactive or inconclusive.

SMILES | HTT prom inh | GALC G270D act | FH mod | HTT-AS act
CCC(C(=O)Nc1ccc(C)c(Cl)c1)n1c(=O)c(-c2ccccc2NC(C)=O)nc2ccccc21 (configuration not stated) | 22.4µM | – | – | –
COc1ccccc1N1CCN(C(=O)c2cc(S(=O)(=O)N3CCC(C)CC3)cn2C)CC1 | – | – | – | –
CCOc1ccc(NC(=O)c2ncn(-c3ccccc3)n2)cc1 | – | – | – | 8.9µM
O=C1NC(=O)/C(=C/c2ccc3nccc(-c4ccncc4)c3c2)S1 | · | · | 31.6µM | ·
CCCOc1ccc(C2C(=O)N(C3CCCCC3)CC(=O)N2C2CCCCC2)cc1OC (configuration not stated) | – | – | – | –
O=C(NCc1cccc(Cl)c1)C1CCCN(c2nn3cc(-c4ccc(F)cc4)nc3s2)C1 (configuration not stated) | 2.51µM | – | – | –
Cc1ccc(C(=O)Nc2ccc(S(=O)(=O)N(Cc3ccccc3)c3ccccc3)cc2)cc1 | ? | – | – | –
CC(C)CN(CC(C)C)CC(O)Cn1cc(/C=C/C(=O)c2ccccc2)c2ccccc21 (configuration not stated) | – | – | – | –
COc1cc2nc(NC(=O)c3ccc(S(=O)(=O)N4CCc5ccccc54)cc3)sc2cc1OC | 13µM | – | – | –
CC(C)(C)C1CCc2nc(NC(=O)c3cccc(Cl)c3)sc2C1 (configuration not stated) | 0.355µM | – | ? | –
Cc1cccc(C)c1Nc1c(-c2ccc(O)cc2)nc2sccn12 | – | – | 31.6µM | –
O=C1NC(=O)/C(=C/c2ccc3nccnc3c2)S1 | · | · | – | ·
CC(C)c1ccc(CNC(=O)c2ccc(N3CCCC3)c(NC(=O)NCc3ccccc3)c2)cc1 | 25µM | – | – | –
CCn1c2c(c(=O)n3ncc(C(=O)Nc4cc(Cl)ccc4OC)c13)CN(Cc1ccc(OC)cc1)CC2 | – | – | ? | –
CC(C)(C)c1ccc(C(=O)Nc2ccc3nc(SCC(=O)N4CCCC4)sc3c2)cc1 | 14.1µM | – | ? | –
Cn1c(=O)n(C)c2cc(NS(=O)(=O)c3ccc(C(C)(C)C)cc3)c(NCc3ccccc3)cc21 | – | – | ? | ?
COc1cc(NS(=O)(=O)c2cc(Br)cc3c2N(C(=O)C2CC2)CC3)cc(OC)c1 | 16µM | – | – | –
COc1cc(NC(=O)CCCSc2nc(-c3ccco3)cc(C(F)(F)F)n2)cc(OC)c1OC | ? | – | – | –
O=C1NC(=O)C(c2ccccc2[N+](=O)[O-])=C1Nc1ccc(O)c(Cl)c1 | – | · | 25µM! | –
COc1ccc(CNC(=O)C2CCN(c3nnc(-n4cccc4CNc4ccc(C)cc4)s3)CC2)c(OC)c1 | ? | – | – | –
Cc1cc(C)nc(NS(=O)(=O)c2ccc(NC(=O)COc3ccc(C(C)(C)C)cc3)cc2)n1 | – | – | – | –
COC(=O)c1ccc(NC(=O)CCCC(=O)OCC(=O)c2ccc(Cl)cc2)cc1 | – | – | – | –
CCc1ccc(-c2nc(CSCC(=O)NCCc3ccccc3)c(C)o2)cc1 | · | · | – | ·
Cc1cccc(C)c1Nc1c(-c2ccccn2)nc2ccc(Cl)cn12 | – | – | – | –
OCCC#Cc1nc(-c2ccc(F)cc2)c(-c2ccncc2)n1CCCc1ccccc1 | – | · | ? | –
SMILES | HTT prom inh | GALC G270D act | FH mod | HTT-AS act
Cc1cc(C)n2nc(SCC(=O)Nc3ccccc3C)nc2n1 | – | – | – | –
CCc1cccc(C)c1Nc1c(-c2cccc(O)c2)nc2sccn12 | – | – | ? | –
COc1cc(C(=O)O)ccc1NC(=O)C1NC(CC(C)(C)C)C(C#N)(c2ccc(Cl)cc2F)C1c1cccc(Cl)c1F (configuration not stated) | · | · | 31.6µM | ·
Cc1cccc(N2CCN(C(=O)C3CCN(S(=O)(=O)c4c(C)noc4C)CC3)CC2)c1C | 14.1µM | – | – | –
CC(C)(C)C1CCc2nc(NC(=O)c3ccc([N+](=O)[O-])cc3)sc2C1 (configuration not stated) | ? | – | – | –
COc1ccc(C(=O)Nc2ccc(S(=O)(=O)N(Cc3ccccc3)c3ccccc3)cc2)cc1 | 5µM | – | – | –
Cc1ccc(CNC(=O)CCSCc2cnn(-c3ccccc3)c2-n2cccc2)cc1 | – | – | – | –
Cc1cc(-c2ccc(/C=C3\SC(=Nc4ccc(Cl)c(C(=O)O)c4)NC3=O)o2)c([N+](=O)[O-])cc1C | · | · | 25.1µM | ·
COc1cc(NC(=O)CSc2nc(-c3ccco3)cc(C(F)(F)F)n2)cc(OC)c1OC | 13µM | – | – | –
Cc1ccc(NC(=O)c2cccc(N3CCCS3(=O)=O)c2)cc1C | – | – | – | 2.2µM
CC(=O)Nc1cccc(-c2nc(-c3ccccc3)no2)c1 | – | – | – | 1.12µM
Cn1nnnc1SCCCNCc1ccccc1OCc1ccccc1Cl | 14.1µM | – | – | –
COc1ccc(Cl)cc1NC(=O)C1CCN(S(=O)(=O)c2ccc(F)cc2)CC1 | ? | – | – | –
COc1ccccc1/C=C/c1nc(C#N)c(N2CCN(C)CC2)o1 | – | 28µM | – | –
COc1cccc2cc(-c3nnc(Nc4c(F)cccc4F)s3)c(=O)oc12 | – | – | – | 1µM
CCc1ccc2nc(N3CCC(C(=O)O)CC3)sc2c1 | 10µM | – | – | –
Cn1nnnc1SCCCNCc1cccc(OCc2ccccc2Cl)c1 | – | – | – | –
COc1ccc(-c2cn3nc(N4CCCC(C(=O)Nc5ccc(Cl)cc5C)C4)sc3n2)cc1 (configuration not stated) | – | – | – | –
Cc1ccc(NS(=O)(=O)c2cc(Br)cc3c2N(C(=O)C2CC2)CC3)cc1C | 5.6µM | – | – | –
CCOc1ccc(NCc2cccn2-c2nnc(N3CCC(C(=O)NCc4ccccc4Cl)CC3)s2)cc1 | 22.4µM | – | – | –
Cc1ccc(-c2nc3cccnc3s2)cc1NC(=O)C(C)C | – | – | – | –
COc1ccc(C(=O)NCC(c2ccco2)S(=O)(=O)c2ccccc2)cc1 (configuration not stated) | – | – | – | –
COc1cc(-c2nc3sccn3c2Nc2c(C)cccc2C)ccc1O | – | – | 15.8µM | –
Fc1ccc(-c2noc3ncnc(NCCc4ccc(Cl)cc4)c23)cc1 | ? | – | – | –
CCc1ccc(CN(Cc2cn[nH]c2-c2ccc(OC)cc2)C(=O)Nc2ccc(Br)cc2)cc1 | 14µM | – | – | –
CCOc1ccc(CCNC(=O)c2cc3c(-c4ccc(OC)c(OC)c4)nn(C)c3s2)cc1OCC | ? | – | ? | –
CCOc1ccc(-c2nc(CSCC(=O)NCCc3ccccc3)c(C)o2)cc1 | 7.1µM | – | ? | –
